From PubChem
A selection: hits, their analogues and other compounds. The true share with any hit is near 2.4%.
PHOSPHO1 block = inhibitors of human PHOSPHO1 phosphatase. Q8TCT1. recombinant PHOSPHO1, absorbance phosphatase assay. inhibition, % at 13.3 µM. 290,000 tested, 1.1% active. AID 1565; in the data active means inhibition above about 60%
Target sequence (Q8TCT1 whole entry, looked up): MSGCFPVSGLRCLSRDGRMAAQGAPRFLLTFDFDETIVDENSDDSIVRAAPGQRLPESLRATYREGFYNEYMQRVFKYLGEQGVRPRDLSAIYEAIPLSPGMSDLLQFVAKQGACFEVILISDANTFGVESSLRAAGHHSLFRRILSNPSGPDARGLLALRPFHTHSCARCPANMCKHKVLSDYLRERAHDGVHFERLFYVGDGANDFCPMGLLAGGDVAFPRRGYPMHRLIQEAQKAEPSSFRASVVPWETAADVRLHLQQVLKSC
PABP FP inh = blocks human PABP binding to poly(A) RNA | P11940 | fluorescence polarization | calls only at 35 µM | 290,000 tested, 1% active;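 further: calls also rest on retests at 20 µM and on dose response follow-up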
eIF4H inh = inhibitors of RNA binding by human eIF4H; 290,000 tested, 0.94% active; AID 2012; Q15056; eIF4H fluorescence polarization binding assay; inhibition, % at 35 µM;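 further: calls also rest on retests at 20 µM and on dose response follow-up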
Efa HMGR inh = E. faecalis class II HMG-CoA reductase inhibition; purified E. faecalis HMGR, NADPH absorbance 340 nm kinetic; inhibition, % at 10 µM; 190,000 tested, 0.41% active;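 active means inhibition above a set limit, the median over all tested compounds plus 3 SD, cut at about 9.5% in these data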;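 further: enzyme runs in reverse so mevalonate oxidation gives rising NADPH absorbance; 0% = complete reaction with DMSO and 100% = background rate lacking mevalonate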
PABP1 MLLE inh = blocks PAM2 peptide binding to the PABP1 MLLE domain; P11940; GST-MLLE / FITC-PAM2 fluorescence polarization; inhibition, % at 20 µM; 360,000 tested, 0.36% active; AID 588489; in the data active means inhibition above about 35%, passing the limit was not always enough;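 further: plate controls were DMSO wells with GST-MLLE for no effect and wells lacking GST-MLLE protein for full effect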
Numbers without * were called inactive; i = inactive; ? = inconclusive; . = no result given; + = active, no number. Unless noted, how the calls were made is not given here.

SMILES	PHOSPHO1 block	PABP FP inh	eIF4H inh	Efa HMGR inh	PABP1 MLLE inh
CN(C)c1ccc(NC(=O)CSc2nnc(-c3cccs3)n2Cc2ccco2)cc1	89.9*	i	8.4	-5.7	-113.2
C[C@@H](NC(=O)[C@@H]1Cc2ccccc2CN1C(=O)OC(C)(C)C)C(=O)NCc1ccco1	27.9	i	-1.0	.	-0.7
COC(=O)c1ccc(CSCc2ccc(C#N)cc2)cc1	31.6	i	-1.2	.	.
Cc1nc(=S)c2ccccc2[nH]1	58.9	i	4.7	14.9*	8.3
CCCCOC(=O)c1nc[nH]c1C(=O)OCCCC	30.5	i	2.7	18.9*	-2.6
CCOC(=O)c1sc(=S)n(-c2ccc(F)c(F)c2)c1N	44.8	i	-3.6	0.8	34.7
Cc1ccsc1C(=O)NNC(=S)NCC(C)C	12.4	i	10.1	-5.6	-17.4
COc1ccc(S(=O)(=O)N2CN(Cc3ccco3)c3nc4ccccc4nc32)cc1	-31.3	?	?	1.6	2.8
COc1ccccc1C(=O)NC(CCSC)C(=O)NC1CCCCCC1 (configuration not stated)	40.8	+	91.6	-1.8	-13.1
Cc1cc2cc(CNC(=O)c3ccc4c(c3)OCO4)ccc2n1C	-14.4	+	61.2*	-0.5	56.1*
CN(C)/C=C(\C=O)c1ccc(Cl)cc1Cl	48.4	i	-4.3	-2.8	7.8
Cc1ccc(N2C(=O)/C(=C/c3ccco3)SC2=S)cc1	-14.7	i	83.7	-1.7	11.9
COc1cc(OC)cc(-c2nnc(NC(=O)c3ccc4c(c3)OCCO4)o2)c1	62.9*	i	10.7	.	-0.2
CCn1c(-c2cc(-c3cc(OC)ccc3OC)nc3ccccc23)n[nH]c1=S	90.2*	i	-0.7	1.8	-125.3
c1ccc(COC2CCCN(Cc3nc(-c4cnccn4)no3)C2)cc1 (configuration not stated)	39.7	i	-2.0	-1.2	-5.4
O=C(O)c1ccccc1N=Nc1ccc(O)cc1	.	.	.	.	41.4*
NC(=O)c1cc(C(=O)c2ccc(Cl)cc2Cl)c[nH]1	64.3*	i	-10.2	-0.8	9.0
CSc1ccc(/C=C/C(=O)OCC(=O)N2CCN(S(=O)(=O)c3ccc(C)cc3C)CC2)cc1	.	.	.	.	-26.8
Cc1ccc(Cl)cc1Nc1nc(-c2sc(NC(=O)C(C)(C)C)nc2C)cs1	72.0*	i	-10.0	-1.4	-23.3
CC1(C(=O)Nc2ccc(Cl)c(Cl)c2)CCN1Cc1ccccc1OC(F)F (configuration not stated)	.	.	.	.	-14.5
COCCCn1c(N)c(-c2nc3ccccc3n2C)c2nc3ccccc3nc21	-6.0	i	3.0	-0.3	-23.0
Cc1ccc(NC(=S)NNC(=O)c2c(Cl)c(C)nn2C)cc1	67.7*	i	2.9	3.5	14.7
CCOC1=NS(=O)(=O)c2ccccc21	-3.5	i	3.9	-2.4	7.5
Cc1c(Cl)cn2c(=O)cc(CN3CCN(c4ccc(F)cc4)CC3)nc2c1Cl	24.3	i	15.4	1.0	.
CCC(=O)Nc1cc(NC(=O)CSc2ncc(-c3ccc(F)cc3)n2Cc2ccco2)ccc1C	71.5*	i	-1.2	3.0	-28.6
SMILES	PHOSPHO1 block	PABP FP inh	eIF4H inh	Efa HMGR inh	PABP1 MLLE inh
C=CCOC(=O)C1=C(C)NC(SCC(=O)Nc2nccs2)=C(C#N)C1c1cccs1 (configuration not stated)	62.0*	i	-9.3	1.7	-7.2
CN(C)S(=O)(=O)c1ccc(C(=O)OCC2CCCO2)cc1 (configuration not stated)	.	i	-12.2	.	3.9
CCCCCNc1nc(N2CCCC2)c2c(c1C#N)CCN(C)C2	15.5	+	59.4*	0.8	26.6
Cc1cccc(C)c1NC(=O)C(c1ccccc1)N1CCN(C/C=C/c2ccccc2)CC1 (configuration not stated)	.	.	.	.	8.9
Cc1ccc(NC(=O)NNC(=O)c2snnc2C)cc1	34.1	i	-7.6	-4.0	-9.8
CCOC(=O)N1CCN(C(=O)CSc2ccc(-c3cccnc3)nn2)CC1	-22.9	i	-4.9	10.3*	.
O=c1c2c3c(sc2n(CCN2CCCC2)c(=O)n1Cc1ccco1)CCCCC3	1.2	i	-5.7	3.0	1.4
Cc1c(Br)c([N+](=O)[O-])nn1C(C)C(=O)N1CCc2ccccc2C1 (configuration not stated)	19.8	i	4.8	.	-0.2
C=CCOC(=O)C1=C(C)NC(SCC(=O)Nc2nccs2)=C(C#N)C1c1ccc(Cl)cc1 (configuration not stated)	66.7*	i	-6.8	-0.9	-21.5
COc1cc(-c2cc(=O)c3ccc(O)cc3o2)cc(OC)c1OC	.	.	.	.	45.5*
CCOC(=O)c1ccc(-n2c(N)c(C(=O)NCC3CCCO3)sc2=S)cc1 (configuration not stated)	75.7*	i	-10.6	-2.2	19.3
COC(=O)c1ccc(NC(=O)C2CCN(C(=O)c3cc(OC)c(OC)c(OC)c3)CC2)cc1	106.5*	i	-3.1	0.2	-144.4
CCOC(=O)N1CCN(C(=O)CSCc2nc(-c3ccccc3C)oc2C)CC1	39.3	i	-5.7	-1.1	30.5
Oc1ccc(CNc2ccccc2F)c2cccnc12	97.1*	i	11.3	-1.4	33.3
COc1cc(C2Nc3cccc4cccc(c34)N2)cc(OC)c1OC(C)=O	45.7	+	89.0*	2.1	21.4
O=C(NCc1ccccc1)Nc1cccn(Cc2cccc(F)c2)c1=O	-5.2	i	-0.7	-2.6	-5.6
CCOC(=O)c1nc(NCc2cccc(OC)c2)c2ccccc2n1	24.3	i	-3.0	-0.1	-0.7
O=[N+]([O-])c1ccccc1/C=N/n1c(-c2cccnc2)n[nH]c1=S	7.1	i	-0.8	-2.8	-20.0
Cc1c(OC(=O)c2ccc([N+](=O)[O-])cc2)c2c(c[n+]1C)COC(C)(C)OC2	102.6*	i	15.9	-1.7	-25.6
C=CCSc1nc(N2CCOCC2)c2c(c1C#N)CC(C)(C)N(C)C2	3.6	+	50.1*	.	-3.9
Cc1ccc(NC(=O)c2sc(N)nc2-c2ccc([N+](=O)[O-])cc2)c(C)c1	-10.4	i	-1.7	.	-3.4
O=C(Cc1ccc(S(=O)(=O)N2CCOCC2)s1)NCCOc1ccccc1	.	.	.	.	-6.3
CC(C)(C)NC(=O)CSc1nccn1Cc1ccccc1	7.4	+	67.6*	1.7	-64.7
N=c1c(S(=O)(=O)c2ccc(Cl)cc2)cc2c(=O)n3ccccc3nc2n1Cc1ccco1	8.1	+	73.4*	.	-39.4
O=[N+]([O-])c1cc2c(cc1/C=N/n1c(-c3ccccn3)n[nH]c1=S)OCO2	73.5*	i	97.4	-8.4	-11.7
SMILES	PHOSPHO1 block	PABP FP inh	eIF4H inh	Efa HMGR inh	PABP1 MLLE inh
O=C(N/N=C/c1ccc(O)c(O)c1)N/N=C/c1ccc(O)c(O)c1	23.9	i	55.7*	.	-7.6
CCNC(=O)Nn1c(-c2ccccc2)nc2ccccc2c1=O	18.3	i	1.1	-6.2	11.4
COc1ccc(CCNC(=O)c2ccccc2Cl)cc1OC	24.8	i	-5.4	17.8*	0.0
CC(=O)Nc1ccc(NC(=O)CSc2ccc3nnc(-c4cccnc4)n3n2)cc1	-32.4	i	2.1	.	22.9
CC(C)c1nc2sc3c(SCC(=O)NCc4ccco4)ncnc3c2c2c1CCC2	-3.0	i	14.0*	-1.5	3.7
CCN(CC)S(=O)(=O)c1ccc(NC2=NS(=O)(=O)c3ccccc32)cc1	1.7	i	-0.2	2.5	-1.5
C/C(=N\NC(=O)c1cc(O)cc(O)c1)c1ccc(NC(=O)Cc2ccccc2)cc1	-7.4	+	100.6*	.	2.9
COc1ccc(C2(C)NC(=O)N(CC(=O)Nc3ccc(Br)cc3F)C2=O)cc1OC (configuration not stated)	35.1	i	-3.9	.	-8.4
